Results on 39 compounds are retold here after PubChem BioAssay AID1347383 (Zoeller Lab, School of Medicine, Boston University, 2020).

The source made the active and inactive calls.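 The calls were made as follows: active = cell survival after UV exposure 2 SD above solvent-only control wells at 10 µM, confirmed on one or two repeats; inactive = the rest.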

The assay can be described thus: protection of CHO cells from pyrene-fatty acid UV killing, primary screen, phospholipid biosynthesis inhibitor project, ZR-82 cells, Analyticon library, screen 2 (AID 1347383).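 Also: survival reflects blocked phospholipid synthesis cutting uptake of the phototoxic fatty acid; compound and fatty acid exposure 3 h then viability read next day.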 To be noted: ZR-82 CHO cells, CellTiter Blue, at 10 µM, peroxisome-deficient CHO-K1 variant, with DGAT-1, DGAT-2 and ACAT inhibitors.
As to `N#CC(OC(=O)c1ccccc1)c1ccccc1` (centres undefined), the compound was classed as inactive.
On to `CCCCCCCCCCCCCCCCC1C(=O)OC(C)C1OC` (centres undefined), for which the compound was classed as inactive.
As to `Nc1ccccc1CCCCCCCCC(=O)O`, the outcome was inactive.
The value for `CC(=O)O[C@H]1CC[C@H](C)[C@@]2(C)[C@H](OC(C)=O)c3c(C)coc3C(=O)[C@H]12` was “inactive”; that for `C[C@H](O)c1nc2ccccc2c(=O)[nH]1` was “inactive”; that for `OC1C(O)C(O)C(O)C(O)C1O` (centres undefined) was “inactive”.
Regarding `C=CC(C)(C)c1cc2cc(CC(O)C(C)(C)O)c(OC)cc2oc1=O` (centres undefined), the call was inactive.
Under `C/C=C/C=C/[C@H]1Cc2cc(O)cc(O)c2O1` stands “inactive”.
As to `O=C(Cc1ccccc1)O[C@@H]1[C@@H](O)[C@H](O)[C@@H](CO)O[C@H]1O`, the compound was called inactive.
Consider `O=C1NC(Cc2ccccc2)C(=O)N2CCCC12` (centres undefined), for which the compound was called inactive.
`C/C=C/c1cc(O)c(C(=O)C(=O)CC)c(=O)o1`: the compound was called inactive.
With `C[C@@H]1CCC2C(C)(C)[C@H](O)CC[C@]2(C)[C@@]12Cc1c(O)cc3c(c1O2)CNC3=O` (some centres undefined), the compound was called inactive.
With `COC(=O)c1ccccc1O[C@@H]1O[C@H](CO)[C@@H](O)[C@H](O)[C@H]1O[C@@H]1O[C@@H](C)[C@H](O)[C@@H](O)[C@H]1O`, the outcome was inactive.
For `O=c1c(O)c(-c2c(O)cccc2O)oc2cc(O)cc(O)c12`, the compound was classed as inactive.
For `CC1NC(=O)c2ccccc2NC1=O` (centres undefined), the call was inactive.
Turning to `CCC(C)C(=O)O[C@H]1CCC=C2C=C[C@H](C)[C@H](CC[C@@H](O)C[C@@H](O)CC(=O)O)[C@H]21` (some centres undefined), the result was inactive.
For `CC(=O)O[C@H]1C[C@@]2(C)[C@@H](CC[C@H]3[C@@]4(C)C=CC(=O)[C@@H](C)[C@@H]4[C@H](OC(C)=O)C(=O)[C@@]32C)/C1=C(\CCC=C(C)C)C(=O)O`, the result was inactive.
For `C=C1C(=O)O[C@@H]2/C=C(\C)CC/C=C(\C(=O)O)C[C@@H](OC(=O)/C(C)=C/C)C12` (some centres undefined), the compound was called inactive.
For the compound `CC1=C2C[C@H]3O[C@@]3(C)CCC3O[C@@]3(C)C[C@@]2(O)OC1=O` (some centres undefined), the result was inactive.
Consider `COC(=O)C(CO)NC(=O)c1cccc(O)c1O` (centres undefined), for which the call was inactive.
With `O=C(c1cccc(O)c1)c1c(O)cc(O)cc1O`, the compound was called inactive.
For the compound `CC(C)=CCCC1(C)C(CC=C(C)C)CC2(CC=C(C)C)C(=O)C(=C(O)c3ccccc3)C(=O)C1(C)C2=O` (centres undefined), the outcome was inactive.
Take `C=C1C2=C(C(=O)N1OC)[C@H](O)[C@](C)(O)[C@H](CCCCC)O2`: the result was inactive.
On to `CC(Cc1ccc(O)c(O)c1)C(C)Cc1ccc(O)c(O)c1` (centres undefined), for which the compound was called inactive.
Take `CCC(C)CC(C)/C=C/CCC(O)C(Cc1ccc(O)cc1)NC` (centres undefined): the compound was called inactive.
As for `C/C=C(/C)C(=O)OC1C2OC2C2(CO2)C2C3OC(=O)C(C)C3CCC12C` (centres undefined), the call was inactive.
The value for `Cc1c(O)c2c(oc1=O)C(C)(O)C(C)OC2` (centres undefined) was “inactive”; that for `COc1cc(C(O)C(C)O)ccc1OC(C)Cc1cc(OC)c(OC)c(OC)c1` (centres undefined) was “inactive”.
Under `COc1cc(O)cc2c1C(=O)CC(c1ccc(O)cc1)O2` (centres undefined) stands “inactive”.
On to `O=C1CC(c2ccccc2)Oc2cc(O)cc(O)c21` (centres undefined), for which the compound was classed as inactive.
With `CC(=O)c1ccc(O[C@@H]2O[C@H](CO)[C@@H](O)[C@H](O)[C@H]2O)cc1`, the compound was classed as inactive.
`C=C1C(=O)O[C@@H]2C3=C(C)CCC[C@]3(C)CC[C@@]12O`: the outcome was inactive.
On to `CC(=O)OC1CC2C(C)(C)C(=O)C=CC2(C)C2CC(=O)C3=C(CCC3C3=CC(O)OC3=O)C12C` (centres undefined), for which the compound was called inactive.
On to `C/C=C(\C)C(=O)O[C@@H]1[C@@H](C(C)C)[C@@H](OC(C)=O)C=C(CO)[C@@H]1O`, for which the outcome was inactive.
Turning to `O=C(O)CC(O)(Cc1ccc(O)cc1)C(=O)O` (centres undefined), the result was inactive.
In the case of `O=C1OCC(c2ccccc2)=C1Cc1ccccc1`, the call was inactive.
In the case of `CC(=O)OC/C(=C/C(=O)O)CC[C@@H]1C(C=O)=CC[C@@H]2C(C)(C)CCC[C@@]12C`, the outcome was inactive.
Take `CCC(O)c1cccc(O)c1CN` (centres undefined): the compound was called inactive.
Under `CC(C)(O)c1ccc2c(c1)CCC1C(C)(C(=O)O)CCCC21C` (centres undefined) stands “inactive”.
